Only some compounds are listed: those with a hit (about 3.4% of all), similar ones and a draw of the others.
MITF inh = MITF inhibitors, primary screen, biochemical, AlphaScreen, human; Microphthalmia-associated transcription factor (Homo sapiens), O75030; AlphaScreen MITF homodimerization, bead proximity signal; inhibition, % at 2.6 µM; actives 0.91% (n = 650,000); in the data active means inhibition above about 50%;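 further: 0% = vehicle wells with protein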
Target sequence (O75030 whole entry, looked up): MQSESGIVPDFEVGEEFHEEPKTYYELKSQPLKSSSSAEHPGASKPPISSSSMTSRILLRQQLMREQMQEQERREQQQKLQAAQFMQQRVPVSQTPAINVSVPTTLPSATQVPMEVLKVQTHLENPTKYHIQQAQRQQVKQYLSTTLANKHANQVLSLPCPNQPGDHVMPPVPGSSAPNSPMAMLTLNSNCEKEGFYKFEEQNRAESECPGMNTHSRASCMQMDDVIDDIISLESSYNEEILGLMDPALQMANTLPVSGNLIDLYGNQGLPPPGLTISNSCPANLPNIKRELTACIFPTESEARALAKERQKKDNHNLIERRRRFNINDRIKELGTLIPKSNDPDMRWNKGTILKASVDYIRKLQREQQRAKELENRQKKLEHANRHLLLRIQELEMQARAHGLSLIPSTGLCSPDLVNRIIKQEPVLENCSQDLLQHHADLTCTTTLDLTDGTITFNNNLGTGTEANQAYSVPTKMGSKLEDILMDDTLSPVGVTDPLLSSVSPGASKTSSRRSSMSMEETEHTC
FBW7 act = FBW7 E3 ligase activators, primary screen, biochemical, AlphaScreen, human; F-box/WD repeat-containing protein 7 (Homo sapiens), Q969H0; AlphaScreen FBW7–phospho-cyclin E peptide binding, activator screen; normalized activity (activation), % at 26.1 µM; actives 0.13% (n = 650,000); in the data active means normalized activity above about 1.9%;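 further: purified mutant Fbw7 with reduced substrate affinity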
GPR151 activ = activators of human GPR151, primary screen, cell-based, PathHunter beta-arrestin, luminescence. G-protein coupled receptor 151 (Homo sapiens), Q8TDV0. PathHunter beta-arrestin GPR151 cells. activation, % at 11.2 µM. actives 1% (n = 650,000); in the data active means activation above about 4.9%;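 further: 0% = median of compound wells and 100% = cells with positive control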
TEAD-YAP block = TEAD-YAP interaction inhibition, primary screen, TEAD-YAP interaction inhibitor project, luminescence, HEK-TIYL cells; TEAD-Gal4/YAP UAS-luciferase luminescence; actives 1.4% (n = 640,000); inhibition, % at 9.12 µM; in the data active means inhibition above about 32%;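 further: 0% = median of test compound wells and 100% = reference inhibitor wells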
Active calls of the source: *; i = inactive.

SMILES	MITF inh	FBW7 act	GPR151 activ	TEAD-YAP block
Cc1ccc2nc(C(C#N)C(=O)c3nc(S(C)(=O)=O)ncc3Cl)[nH]c(=O)c2c1 (centres undefined)	-15	0	1	8
O=C(CNC1CCCCCC1)Nc1ccccc1N1CCOCC1	27	0	1	4
CC(C)OCCCNC(=O)C1c2ccccc2Oc2ccccc21	i	0	-1	6
CS(=O)(=O)c1ccc(C(=O)OCc2cccc(C(F)(F)F)c2)cc1[N+](=O)[O-]	10	0	3	52*
CCN(CC)Cc1c(C(=O)N/N=C/c2cccc(OC)c2O)nnn1-c1nonc1N	60*	0	-1	14
CCN(C1=C(N2CCCC2)C(=O)c2ccccc2C1=O)c1ccccc1	69*	-1	-1	0
C=CCN1C(=O)/C(=C\c2ccc(-c3ccc(C(=O)O)cc3)o2)C(=O)NC1=S	17	0	0	0
COCCCN=C1NN=C(c2cc(C)n(Cc3ccco3)c2C)CS1	-2	0	1	46*
CN1C(C(=O)c2ccccc2)=C(N)c2ccccc2S1(=O)=O	-3	0	-1	13
COc1ccc(S(=O)(=O)Nc2ccc(F)cc2F)cc1	-6	0	1	3
Cc1cccc(N2CCN(S(=O)(=O)c3ccc4c(c3)C(C)(C)C(=O)N4C)CC2)c1C	32	0	0	5
Cc1ccc(Nc2nc(CSc3nnnn3C)cs2)cc1	1	0	0	-42
Clc1ccc(CN2CCN(C3CCCC3)CC2)cc1	45	0	1	-6
Cc1cc(NC(=O)c2ccccc2)ccc1O	4	0	-5	73*
c1ccc(-n2cnc3c(Nc4ccc(N5CCOCC5)cc4)nc(Nc4ncccn4)nc32)cc1	2	0	0	16
Cn1nc(-c2ccc(F)cc2)nc2c(=O)n(C)c(=O)nc1-2	18	0	-8	89*
O=C(Cc1ccc(-n2cccc2)cc1)NCc1cccs1	8	0	0	45*
Clc1cccc(-c2cnc3ccc(NCCc4cccnc4)nn23)c1	-1	2.0*	-1	94*
CC1=CC2=NC(=O)/C(=C\c3cc(C)n(-c4ccc(Cl)cc4)c3C)C(=N)N2O1	3	0	0	13
O=C(N/N=C/c1ccc(O)c(O)c1)c1cccc(N/N=C/c2ccc(O)c(O)c2)c1	105*	0	-2	-27
CN(C)CCC(=O)N1c2ccccc2Sc2ccc(Cl)cc21	5	0	-1	-12
Fc1cccc(CNCc2cn[nH]c2-c2cccs2)c1	7	0	1	3
COc1ccc2nc(-c3ccc(N)cc3)[nH]c2c1	1	0	-7	54*
Cc1ccc(C(=O)NCCc2ccccc2)cc1	-7	0	-6	82*
CC(=O)Nc1ccc(-c2csc(NCc3ccccc3)n2)cc1	8	0	2	-33
SMILES	MITF inh	FBW7 act	GPR151 activ	TEAD-YAP block
CCN(CC)c1nc(-c2ccc(C(C)(C)C)cc2)nc2ccccc12	5	0	-2	58*
COc1cccc(-c2nn3c(C4COc5ccccc5O4)nnc3s2)c1 (centres undefined)	5	0	2	61*
Fc1ccc2nc(-c3nc4ccc(-c5ccncc5)cc4[nH]3)[nH]c2c1	11	2.6*	3	-22
CCOc1ccc(N/C=C/C(=O)c2ccccc2)c([N+](=O)[O-])c1	17	0	-6	60*
Cc1cc(C)cc(N2C(=O)NC(=O)/C(=C\c3ccc([N+](=O)[O-])o3)C2=O)c1	37	0	0	0
COc1cc(/C=C/c2ccc3cccc(OC(C)=O)c3n2)cc(OC)c1OC(C)=O	8	0	-1	7
CCNC(=O)N1CCN(Cc2nc3ccccc3[nH]2)CC1	8	0	-1	-2
CSc1nnc2c(n1)OC(c1ccc(-c3ccccc3Cl)o1)Nc1ccccc1-2 (centres undefined)	-14	0	-1	2
C=CCNC(=O)c1cc(-c2ccc3c(c2)OCO3)on1	0	0	-1	-16
CC(C)Oc1ccc(C(=O)Nc2nccs2)cc1	13	0	-5	52*
COc1ccc(/C=C/C(=O)Nc2nc(-c3ccc(F)cc3)cs2)cc1OC	1	0	2	57*
O=C(Nc1ccc(F)c(F)c1)c1ccc(F)c(S(=O)(=O)NCc2ccco2)c1	3	1	0	38*
Cc1ccc2c(c1)cc1c(=O)n(CC(=O)NCCN3CCOCC3)nc(C)n12	13	0	0	-10
CCOC(=O)N1CCC(NC(=O)CCCOc2cc(=O)n(C)c3ccccc23)CC1	2	0	0	-4
CC(=O)c1ccc(OCC[N+](C)(C)Cc2ccccc2)cc1	1	0	3	2
Cc1nnc(SCC(=O)O)n1/N=C/c1ccc2c(c1)OCO2	-6	0	2	-8
Cc1cccc(OCC(=O)Nc2ccc3c(c2)CCCN3C(=O)c2cccs2)c1	9	0	0	3
CCOc1cccc(/C=N/NC(=O)c2cccnc2)c1O	70*	0	0	15
COc1cccc2cc(C(=O)Nc3ccc(CC(=O)O)cc3)c(=O)oc12	-11	0	-4	72*
CC1CCCCN1CCNS(=O)(=O)c1ccc2c(c1)CCN2C(=O)C1CCC1 (centres undefined)	-6	0	2	7
CCOC(=O)C1=C(CN2CCCc3ccccc32)NC(=O)NC1c1ccccc1 (centres undefined)	-1	0	-2	17
Cc1cc(NCc2cccc(C(F)(F)F)c2)nc(Nc2ccc(N3CCOCC3)cc2)n1	9	0	0	47*
Oc1c(C=Nc2ccccc2)sc2ccccc12	-1	0	-1	5
C=CCOc1ccc(C(=O)NC(C)(C)CO)cc1	-7	0	1	6
CC(C)n1c(N=Nc2c(O)[nH]c3ccccc23)nc2c1c(=O)[nH]c(=O)n2C	4	0	1	0
COc1ccc(Cc2nnc(N/N=C/c3cc([N+](=O)[O-])ccc3O)[nH]c2=O)cc1OC	115*	0	2	-2
Cc1ccc(-c2cn3nc(C)c(C)nc3n2)cc1	-3	0	-5	46*
CCOC(=O)C(C)Oc1ccc2c(=O)c(-c3ccc(OC(C)C)cc3)coc2c1 (centres undefined)	-4	0	1	0
CCOc1ccccc1NC(=O)C(C)Oc1ccc(OC)cc1 (centres undefined)	-3	0	0	48*
